# Reference: PubChem BioAssay
# “And” between values parts separate entries of the source, which are not always exact repeats. Identical values can stand only once. Inconclusive results are not listed. The source made the active and inactive calls.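 How the source made its calls, unless noted: active means normalized viability below 100% at a tested concentration; inactive means the rest.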
# How the values were obtained:
# [1] = viability loss in pontine glioma line – cell-based, SU-DIPG-XVII, MIPE5.0, CellTiter-Glo, qHTS, dose response (AID 1347060; cut-off not given, nearly all actives have AC50 up to about 26 µM;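 on AC50: cells exposed to compound for 48 hours before viability readout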); details: CellTiter-Glo ATP luminescence
# [2] = viability loss in pontine glioma line – cell-based, SU-DIPG-XIII, MIPE4.0, CellTiter-Glo, qHTS, dose response (AID 1347061; cut-off not given, nearly all actives have AC50 up to about 37 µM;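 further: cells exposed to compound for 48 hours before readout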); details: CellTiter-Glo ATP luminescence
# [3] = viability loss in pontine glioma line – cell-based, SU-DIPG-XIII, MIPE5.0, CellTiter-Glo, qHTS, dose response (AID 1347064; cut-off not given, nearly all actives have AC50 up to about 23 µM;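 on AC50: cells exposed to compound for 48 hours before the viability read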); details: CellTiter-Glo ATP luminescence
# [4] = viability loss in pontine glioma line – cell-based, SU-DIPG-XXV, MIPE5.0, CellTiter-Glo, qHTS, dose response (AID 1347065; cut-off not given, nearly all actives have AC50 up to about 26 µM;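 further: cells exposed to compound for 48 hours before ATP readout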); details: CellTiter-Glo ATP luminescence
# [5] = growth inhibition of DIPG cells – cell-based, MIPE4.0 library, CellTiter-Glo luminescence, qHTS (AID 1347066; cut-off not given, nearly all actives have AC50 up to about 30 µM;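 further: cells exposed to compound for 48 hours before readout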); details: SU-DIPG-VI viability, CellTiter-Glo ATP luminescence
# [6] = JHH-DIPG-1 glioma cell viability, MIPE5.0 library, CellTiter-Glo luminescence, qHTS (AID 1347067; cut-off not given, nearly all actives have AC50 up to about 26 µM;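 further: cells exposed to compound for 48 hours before readout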); details: JHH-DIPG-1 glioma viability, CellTiter-Glo ATP luminescence
# [7] = growth inhibition of DIPG cells – cell-based, MIPE5.0 library, qHTS (AID 1347068; cut-off not given, nearly all actives have IC50 up to about 30 µM;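 on IC50: cells exposed to compound for 48 hours before viability readout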); details: SU-DIPG-XXV viability
# [8] = viability loss with induced miR-34 in A549 – imaging, A549 dox-inducible miR-34, nuclei and caspase counts, primary screen (AID 1347080;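 active means compounds whose cell count with miR-34 switched on is under 0.7 times the count with it off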); details: A549 miR-34 inducible, Hoechst nuclei count, 48 h
# [9] = MELAS cybrid and Rieske KO viability enhancers – cell-based, MELAS cybrids, Rieske KO mouse fibroblasts, CellTiter-Glo, primary screen (AID 1508586;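 active means mean z-score across replicates of 1.96 or higher in either the MELAS or the Rieske mutant cell line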;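 further: z relative to plate mean and SD of compound and empty wells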); details: low glucose
# [10] = drug combination growth inhibition, ovarian cancer – cell-based, oncology-focused library, rucaparib conditional, profiling panel (AID 1508598); details: patient-derived ovarian cancer cells, CellTiter-Glo viability, 144 h, stronger effect = lower value
# [11] = compounds altering HSF1 focus formation in cells – imaging, Selleck Cancer Library (AID 1347162; in the data active means plate-normalised HSF1 focus index below about 0.46); details: human cells, HSF1 nuclear foci imaging, at 10 µM; SSMD: measured here: HSF1 foci SSMD mean; cell count: measured here: cell number; plate-normalised HSF1 focus index: stronger effect = lower value
# [12] = viability loss in pontine glioma line – cell-based, SU-DIPG-IV, MIPE4.0, CellTiter-Glo, qHTS, dose response (AID 1347063; cut-off not given, nearly all actives have AC50 up to about 30 µM;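 further: compound exposure lasted 48 hours before the viability readout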); details: CellTiter-Glo ATP luminescence
# [13] = stronger effect = lower value, cell number ratio, induced over uninduced
# [14] = measured here: relative caspase fold change +Dox/-Dox
# [15] = measured here: total cells with miR-34 induction, stronger effect = lower value
# [16] = measured here: total cells without miR-34 induction
# [17] = MELAS cybrid survival, CellTiter-Glo 48 h, stronger effect = higher value
# [18] = Rieske KO mouse fibroblast survival, CellTiter-Glo 72 h
# [19] = at 0.000305 µM, OCI-C5x cells, with rucaparib 10 µM, 100% = cells with rucaparib alone
# [20] = at 0.000305 µM, OCI-C5x cells, without rucaparib
# [21] = at 0.000305 µM, OCI-P5x cells, with rucaparib 20 µM, 100% = cells with rucaparib alone
# [22] = at 0.000305 µM, OCI-P5x cells, without rucaparib
# [23] = at 0.00122 µM, OCI-C5x cells, with rucaparib 10 µM, 100% = cells with rucaparib alone
# [24] = at 0.00122 µM, OCI-C5x cells, without rucaparib
# [25] = at 0.00122 µM, OCI-P5x cells, with rucaparib 20 µM, 100% = cells with rucaparib alone
# [26] = at 0.00122 µM, OCI-P5x cells, without rucaparib
# [27] = at 0.00488 µM, OCI-C5x cells, with rucaparib 10 µM, 100% = cells with rucaparib alone
# [28] = at 0.00488 µM, OCI-C5x cells, without rucaparib
# [29] = at 0.00488 µM, OCI-P5x cells, with rucaparib 20 µM, 100% = cells with rucaparib alone
# [30] = at 0.00488 µM, OCI-P5x cells, without rucaparib
# [31] = at 0.0195 µM, OCI-C5x cells, with rucaparib 10 µM, 100% = cells with rucaparib alone
# [32] = at 0.0195 µM, OCI-C5x cells, without rucaparib
# [33] = at 0.0195 µM, OCI-P5x cells, with rucaparib 20 µM, 100% = cells with rucaparib alone
# [34] = at 0.0195 µM, OCI-P5x cells, without rucaparib
# [35] = at 0.0781 µM, OCI-C5x cells, with rucaparib 10 µM, 100% = cells with rucaparib alone
# [36] = at 0.0781 µM, OCI-C5x cells, without rucaparib
# [37] = at 0.0781 µM, OCI-P5x cells, with rucaparib 20 µM, 100% = cells with rucaparib alone
# [38] = at 0.0781 µM, OCI-P5x cells, without rucaparib
# [39] = at 0.313 µM, OCI-C5x cells, with rucaparib 10 µM, 100% = cells with rucaparib alone
# [40] = at 0.313 µM, OCI-C5x cells, without rucaparib
# [41] = at 0.313 µM, OCI-P5x cells, with rucaparib 20 µM, 100% = cells with rucaparib alone
# [42] = at 0.313 µM, OCI-P5x cells, without rucaparib
# [43] = at 1.25 µM, OCI-C5x cells, with rucaparib 10 µM, 100% = cells with rucaparib alone
# [44] = at 1.25 µM, OCI-C5x cells, without rucaparib
# [45] = at 1.25 µM, OCI-P5x cells, with rucaparib 20 µM, 100% = cells with rucaparib alone
# [46] = at 1.25 µM, OCI-P5x cells, without rucaparib
# [47] = at 5 µM, OCI-C5x cells, with rucaparib 10 µM, 100% = cells with rucaparib alone
# [48] = at 5 µM, OCI-C5x cells, without rucaparib
# [49] = at 5 µM, OCI-P5x cells, with rucaparib 20 µM, 100% = cells with rucaparib alone
# [50] = at 5 µM, OCI-P5x cells, without rucaparib
smiles,measurement,setting,value
O=S(=O)(O)CCSSCCS(=O)(=O)O,outcome,[1],inactive
same,outcome,[2],inactive
same,outcome,[3],inactive
same,outcome,[4],inactive
same,outcome,[5],inactive
same,outcome,[6],inactive
same,outcome,[7],inactive
same,fold change,[8]; [13],0.942 (inactive) and 0.926 (inactive)
same,fold change,[8]; [14],0.692 and 0.976
same,cell count,[8]; [15],8910 and 7810
same,cell count,[8]; [16],9460 and 8440
same,z-score,[9]; [17],-0.449 (inactive)
same,z-score,[9]; [18],0.587
same,viability,[10]; [19],98.2% (active)
same,viability,[10]; [20],108% (inactive)
same,viability,[10]; [21],105% (inactive)
same,viability,[10]; [22],108% (inactive)
same,viability,[10]; [23],106% (inactive)
same,viability,[10]; [24],106% (inactive)
same,viability,[10]; [25],105% (inactive)
same,viability,[10]; [26],103% (inactive)
same,viability,[10]; [27],102% (inactive)
same,viability,[10]; [28],103% (inactive)
same,viability,[10]; [29],101% (inactive)
same,viability,[10]; [30],100% (inactive)
same,viability,[10]; [31],100% (inactive)
same,viability,[10]; [32],107% (inactive)
same,viability,[10]; [33],105% (inactive)
same,viability,[10]; [34],104% (inactive)
same,viability,[10]; [35],100% (inactive)
same,viability,[10]; [36],104% (inactive)
same,viability,[10]; [37],98.4% (active)
same,viability,[10]; [38],98.9% (active)
same,viability,[10]; [39],100% (inactive)
same,viability,[10]; [40],105% (inactive)
same,viability,[10]; [41],101% (inactive)
same,viability,[10]; [42],97.9% (active)
same,viability,[10]; [43],127% (inactive)
same,viability,[10]; [44],101% (inactive)
same,viability,[10]; [45],94.1% (active)
same,viability,[10]; [46],89.9% (active)
same,viability,[10]; [47],116% (inactive)
same,viability,[10]; [48],101% (inactive)
same,viability,[10]; [49],90.1% (active)
same,viability,[10]; [50],88.4% (active)
CC(C)(C)c1cc(NC(=O)Nc2ccc(-c3cn4c(n3)sc3cc(OCCN5CCOCC5)ccc34)cc2)no1,AC50,[1],23.5 µM (active)
same,outcome,[2],inactive
same,AC50,[3],14.8 µM (active)
same,AC50,[4],16.6 µM (active)
same,AC50,[6],20.9 µM (active)
same,outcome,[7],inactive
same,fold change,[8]; [13],1 (inactive)
same,fold change,[8]; [14],0.781
same,cell count,[8]; [15],6520
same,cell count,[8]; [16],6510
same,SSMD,[11],0.734
same,cell count,[11],7630
same,plate-normalised HSF1 focus index,[11],1.05 (inactive)
same,z-score,[9]; [17],4.33 (active)
same,z-score,[9]; [18],-2.86
same,viability,[10]; [19],105% (inactive)
same,viability,[10]; [20],104% (inactive)
same,viability,[10]; [21],87.1% (active)
same,viability,[10]; [22],82.2% (active)
same,viability,[10]; [23],112% (inactive)
same,viability,[10]; [24],95% (active)
same,viability,[10]; [25],93.1% (active)
same,viability,[10]; [26],87% (active)
same,viability,[10]; [27],105% (inactive)
same,viability,[10]; [28],88.6% (active)
same,viability,[10]; [29],91.7% (active)
same,viability,[10]; [30],93.5% (active)
same,viability,[10]; [31],107% (inactive)
same,viability,[10]; [32],101% (inactive)
same,viability,[10]; [33],103% (inactive)
same,viability,[10]; [34],93.7% (active)
same,viability,[10]; [35],111% (inactive)
same,viability,[10]; [36],112% (inactive)
same,viability,[10]; [37],86.7% (active)
same,viability,[10]; [38],90.6% (active)
same,viability,[10]; [39],115% (inactive)
same,viability,[10]; [40],108% (inactive)
same,viability,[10]; [41],82.2% (active)
same,viability,[10]; [42],99% (active)
same,viability,[10]; [43],108% (inactive)
same,viability,[10]; [44],128% (inactive)
same,viability,[10]; [45],83.4% (active)
same,viability,[10]; [46],87.4% (active)
same,viability,[10]; [47],100% (inactive)
same,viability,[10]; [48],107% (inactive)
same,viability,[10]; [49],31.2% (active)
same,viability,[10]; [50],70.6% (active)
CN[C@@H](C)C(=O)N[C@H]1CCCC[C@H]2CC[C@@H](C(=O)N[C@@H](c3ccccc3)c3cn(CCCCc4ccc(CCCCn5cc([C@@H](NC(=O)[C@@H]6CC[C@@H]7CCCC[C@H](NC(=O)[C@H](C)NC)C(=O)N76)c6ccccc6)nn5)cc4)nn3)N2C1=O,outcome,[1],inactive
same,outcome,[2],inactive
same,outcome,[3],inactive
same,outcome,[5],inactive
same,outcome,[6],inactive
C[C@@H](NC(=O)c1ncnc(N)c1Cl)c1ncc(C(=O)Nc2cc(C(F)(F)F)c(Cl)cn2)s1,AC50,[1],16.6 µM (active)
same,AC50,[2],18.7 µM (active)
same,AC50,[3],14.8 µM (active)
same,outcome,[5],inactive
same,AC50,[6],5.9 µM (active)
same,outcome,[7],inactive
CCc1cc(-c2n[nH]c(C)c2-c2ccc3c(c2)OCCO3)c(O)cc1O,AC50,[1],18.6 µM (active)
same,AC50,[2],7.43 µM (active)
same,AC50,[12],2.64 µM (active)
same,AC50,[4],16.6 µM (active)
same,AC50,[6],20.9 µM (active)
same,IC50,[7],20.9 µM (active)
same,SSMD,[11],1.15
same,cell count,[11],5920
same,plate-normalised HSF1 focus index,[11],1.07 (inactive)
C/C=C/C/C=C/CCC(=O)[C@H]1O[C@H]1C(N)=O,AC50,[1],20.9 µM (active)
same,outcome,[2],inactive
same,AC50,[3],20.9 µM (active)
same,outcome,[5],inactive
same,AC50,[6],23.5 µM (active)
same,fold change,[8]; [13],0.809 (inactive) and 1.05 (inactive)
same,fold change,[8]; [14],2.34 and 1.07
same,cell count,[8]; [15],532 and 6420
same,cell count,[8]; [16],658 and 6130
